This passage reports inhibition results from ChEMBL document CHEMBL1961873, “Compounds: GSK PKIS; Assays: Nanosyn kinase panel” (2012).

The target in test [1] is Tyrosine-protein kinase receptor UFO (Homo sapiens) (UniProt P30530). To be noted: at 1 µM.
Test [2] deals with Tyrosine-protein kinase Blk (Homo sapiens) (UniProt P51451). Particulars: at 0.1 µM.
Test [3] has the same target. To be noted: at 1 µM.
For test [4], the target named is T1, Cytoplasmic tyrosine-protein kinase BMX (Homo sapiens) (UniProt P51813).
T1 sequence (whole entry): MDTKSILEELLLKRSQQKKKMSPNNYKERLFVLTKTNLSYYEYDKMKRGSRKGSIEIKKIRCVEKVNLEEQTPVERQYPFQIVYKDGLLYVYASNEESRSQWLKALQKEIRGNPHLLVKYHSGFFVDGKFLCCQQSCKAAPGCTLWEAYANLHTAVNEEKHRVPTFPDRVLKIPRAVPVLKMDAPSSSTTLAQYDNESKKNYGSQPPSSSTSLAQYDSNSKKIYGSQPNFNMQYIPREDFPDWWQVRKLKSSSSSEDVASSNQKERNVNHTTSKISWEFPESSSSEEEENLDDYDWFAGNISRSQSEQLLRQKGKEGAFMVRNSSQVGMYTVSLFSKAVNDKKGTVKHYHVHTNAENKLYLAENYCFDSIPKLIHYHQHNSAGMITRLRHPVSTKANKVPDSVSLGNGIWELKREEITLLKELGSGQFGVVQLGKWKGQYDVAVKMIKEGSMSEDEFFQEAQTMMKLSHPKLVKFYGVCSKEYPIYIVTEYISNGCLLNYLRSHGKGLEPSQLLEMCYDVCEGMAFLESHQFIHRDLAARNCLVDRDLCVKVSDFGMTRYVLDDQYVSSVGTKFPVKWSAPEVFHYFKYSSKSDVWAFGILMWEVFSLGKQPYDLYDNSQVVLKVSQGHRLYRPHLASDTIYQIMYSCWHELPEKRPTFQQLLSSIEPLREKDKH
Particulars: at 0.1 µM.

Test [5] deals with T1, Cytoplasmic tyrosine-protein kinase BMX (Homo sapiens). Particulars: at 1 µM.
The target in test [6] is Protein-tyrosine kinase 6 (Homo sapiens) (UniProt Q13882). Particulars: at 0.1 µM.
Test [7] has the same target. Particulars: at 1 µM.
The target of test [8] is Tyrosine-protein kinase BTK (Homo sapiens) (UniProt Q06187). To be noted: at 0.1 µM.
The target is the same in test [9]. Particulars: at 1 µM.
Test [10] addresses Tyrosine-protein kinase CSK (Homo sapiens) (UniProt P41240). Particulars: at 0.1 µM.

Tyrosine-protein kinase receptor UFO (Homo sapiens), sequence (P30530 whole entry): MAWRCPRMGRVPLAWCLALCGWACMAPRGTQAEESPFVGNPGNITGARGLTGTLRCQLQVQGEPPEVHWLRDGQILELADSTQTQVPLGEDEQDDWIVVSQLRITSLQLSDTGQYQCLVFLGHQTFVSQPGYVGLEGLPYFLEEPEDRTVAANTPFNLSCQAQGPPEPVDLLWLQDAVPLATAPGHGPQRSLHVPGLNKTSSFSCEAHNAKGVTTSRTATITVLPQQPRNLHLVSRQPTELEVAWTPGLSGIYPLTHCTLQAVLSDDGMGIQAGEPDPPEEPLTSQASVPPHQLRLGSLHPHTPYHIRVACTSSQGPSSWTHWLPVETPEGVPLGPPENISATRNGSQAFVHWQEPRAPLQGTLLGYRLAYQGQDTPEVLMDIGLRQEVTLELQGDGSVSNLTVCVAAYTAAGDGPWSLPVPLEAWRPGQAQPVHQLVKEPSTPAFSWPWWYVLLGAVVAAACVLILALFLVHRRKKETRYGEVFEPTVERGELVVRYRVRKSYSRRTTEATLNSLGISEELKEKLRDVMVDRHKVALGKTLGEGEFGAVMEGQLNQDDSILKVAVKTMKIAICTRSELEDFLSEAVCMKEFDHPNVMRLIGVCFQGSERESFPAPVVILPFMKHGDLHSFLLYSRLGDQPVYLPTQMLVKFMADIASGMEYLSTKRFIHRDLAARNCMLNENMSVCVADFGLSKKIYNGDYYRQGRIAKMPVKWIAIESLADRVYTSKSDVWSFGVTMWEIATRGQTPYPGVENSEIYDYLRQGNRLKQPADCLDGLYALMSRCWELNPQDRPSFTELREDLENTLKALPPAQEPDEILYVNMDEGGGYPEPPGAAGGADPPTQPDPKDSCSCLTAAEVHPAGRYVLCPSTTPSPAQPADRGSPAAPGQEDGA
Protein-tyrosine kinase 6 (Homo sapiens), sequence (Q13882 whole entry, looked up): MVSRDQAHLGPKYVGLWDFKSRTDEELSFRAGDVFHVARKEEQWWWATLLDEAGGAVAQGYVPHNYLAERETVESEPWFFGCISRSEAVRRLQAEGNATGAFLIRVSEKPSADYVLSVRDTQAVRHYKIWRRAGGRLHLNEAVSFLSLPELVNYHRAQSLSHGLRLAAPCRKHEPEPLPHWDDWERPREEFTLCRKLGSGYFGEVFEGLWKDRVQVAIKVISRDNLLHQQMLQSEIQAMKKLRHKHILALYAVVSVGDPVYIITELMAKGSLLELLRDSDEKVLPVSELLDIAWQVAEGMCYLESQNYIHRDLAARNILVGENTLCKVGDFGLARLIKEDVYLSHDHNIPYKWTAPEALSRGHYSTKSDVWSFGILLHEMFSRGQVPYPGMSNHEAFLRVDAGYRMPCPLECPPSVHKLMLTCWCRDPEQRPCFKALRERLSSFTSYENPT
Tyrosine-protein kinase BTK (Homo sapiens), sequence (Q06187 whole entry): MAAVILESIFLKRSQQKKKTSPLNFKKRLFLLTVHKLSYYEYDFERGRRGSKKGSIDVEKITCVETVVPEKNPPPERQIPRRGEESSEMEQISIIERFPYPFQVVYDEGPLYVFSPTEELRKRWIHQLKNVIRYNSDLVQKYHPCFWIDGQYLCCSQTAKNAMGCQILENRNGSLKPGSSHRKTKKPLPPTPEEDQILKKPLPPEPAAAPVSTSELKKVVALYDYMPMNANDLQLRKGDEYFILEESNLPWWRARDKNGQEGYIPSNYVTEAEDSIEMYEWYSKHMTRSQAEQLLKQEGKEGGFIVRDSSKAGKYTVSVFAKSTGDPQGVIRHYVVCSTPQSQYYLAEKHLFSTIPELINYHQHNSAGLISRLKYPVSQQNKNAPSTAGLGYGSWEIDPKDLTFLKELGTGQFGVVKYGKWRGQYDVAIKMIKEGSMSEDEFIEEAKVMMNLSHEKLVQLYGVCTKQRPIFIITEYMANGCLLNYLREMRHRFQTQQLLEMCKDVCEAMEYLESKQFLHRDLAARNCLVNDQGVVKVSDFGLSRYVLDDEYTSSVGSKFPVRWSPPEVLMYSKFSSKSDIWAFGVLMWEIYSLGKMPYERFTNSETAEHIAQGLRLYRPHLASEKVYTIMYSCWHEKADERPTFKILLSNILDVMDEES
Tyrosine-protein kinase Blk (Homo sapiens), sequence (P51451 2-505 limits assumed): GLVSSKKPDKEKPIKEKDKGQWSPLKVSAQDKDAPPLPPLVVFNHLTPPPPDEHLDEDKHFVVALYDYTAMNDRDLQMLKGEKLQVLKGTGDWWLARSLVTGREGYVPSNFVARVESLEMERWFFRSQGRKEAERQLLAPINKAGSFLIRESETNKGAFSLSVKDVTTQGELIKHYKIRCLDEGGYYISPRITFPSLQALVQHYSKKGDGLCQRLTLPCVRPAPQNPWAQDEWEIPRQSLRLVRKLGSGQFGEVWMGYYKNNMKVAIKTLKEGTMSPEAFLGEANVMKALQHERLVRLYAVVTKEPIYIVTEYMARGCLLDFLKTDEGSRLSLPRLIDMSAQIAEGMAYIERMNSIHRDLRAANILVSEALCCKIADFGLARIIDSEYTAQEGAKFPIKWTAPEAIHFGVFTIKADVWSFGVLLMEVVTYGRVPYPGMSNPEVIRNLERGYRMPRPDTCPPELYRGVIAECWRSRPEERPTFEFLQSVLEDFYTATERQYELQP
Tyrosine-protein kinase CSK (Homo sapiens), sequence (P41240 2-450 limits assumed): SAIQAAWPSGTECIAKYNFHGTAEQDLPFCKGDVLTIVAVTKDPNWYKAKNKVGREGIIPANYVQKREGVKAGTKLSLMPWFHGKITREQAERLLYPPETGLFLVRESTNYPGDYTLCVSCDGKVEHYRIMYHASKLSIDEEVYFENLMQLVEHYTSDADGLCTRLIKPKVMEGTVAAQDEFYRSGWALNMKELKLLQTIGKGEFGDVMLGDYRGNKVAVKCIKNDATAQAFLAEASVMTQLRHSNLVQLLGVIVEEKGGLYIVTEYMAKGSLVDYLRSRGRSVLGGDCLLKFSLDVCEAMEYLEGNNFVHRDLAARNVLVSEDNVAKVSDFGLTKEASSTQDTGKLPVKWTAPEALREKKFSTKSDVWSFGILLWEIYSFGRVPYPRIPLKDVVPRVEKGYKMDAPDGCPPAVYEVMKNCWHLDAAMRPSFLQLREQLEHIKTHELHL

On to `COc1cc2ncn(-c3cc(OCc4cccs4)c(C(N)=O)s3)c2cc1OC`, for which the inhibition in [1] was 1.31%; in test [2], 0.4%; in test [3], 18.6%; in test [4], -4.41%; in test [5], 3.5%; in [6] it was 2.12%. In addition, the inhibition in test [7] is 7.01%; in [8] it was -2.66%; in test [9], -0.98%; in test [10], 4.25%.

`Nc1nccc(-c2c(-c3ccc(F)cc3)ncn2C2CCC(O)CC2)n1` (stereo not given): the inhibition was 6.29% in [1]; 0.25% in test [2]; 5.98% in test [3]; -2.32% in [4]; 3.78% in test [5]; 1.95% in test [6]. Further, the inhibition is 14% in [7], -0.78% in test [8], 1.08% in test [9] and -1.06% in test [10].

As for `Cc1ccc(NC(=O)c2ccoc2)cc1-c1ccc(C(=O)NCC2CC2)cc1`, the inhibition in [1] is -2.93%; in [2], 1.47%; in test [3], 3.07%; in test [4] it was 3.34%; in test [5], 1.66%; in test [6], 0.58%. The inhibition came to 4.58% in [7], 0.36% in [8], 0.35% in [9] and 1.61% in test [10].

`CCc1nccc2c1nc(-c1nonc1N)n2CC`: the inhibition in [1] was 2.17%; in test [2], 0.44%; in test [3], 1.64%; in test [4], -1.94%; in [5], 2.51%; in [6] it was -3.14%. The inhibition in [7] is -0.37%; in test [8], -0.56%; in [9], 0.41%; in [10], 1.3%.

`Cc1nnc(-c2ccc(C)c(-c3ccc(C(=O)NCc4ccc(Cl)cc4)cc3)c2)o1`: the inhibition in test [1] is -7.1%; in test [2], -0.28%; in [3], 0.7%; in test [4] it was 2.05%; in [5], 1.64%; in [6], 2.2%. Further, the inhibition in test [7] is 6.8%; in test [8] it was -1.06%; in [9], -4.02%; in test [10], 3.38%.

For `COc1cc2ncn(-c3cc(OCCc4ccccc4)c(C(N)=O)s3)c2cc1OC`, the inhibition in test [1] was -2.35%; in [2] it was 1.59%; in test [3], 6.17%; in [4], -0.54%; in test [5], 3.43%; in [6] it was -0.83%. Also, the inhibition in [7] amounted to 4.33%; in test [8], 1.12%; in test [9] it was 0.02%; in test [10] it was 2.97%.

`O=C(Nc1n[nH]c2nc(-c3ccc(O)cc3)c(Br)cc12)C1CC1`: the inhibition was -7.01% in test [1]; 4.29% in test [2]; 15.4% in [3]; 3.85% in [4]; 13.4% in [5]; 3.18% in test [6]. Also, the inhibition in test [7] was 11.1%; in [8], -0.08%; in test [9] it was 0.5%; in test [10] it was 8.35%.

For `COc1ccc2cc(-c3c(-c4ccncc4)nc(-c4ccc(S(C)(=O)=O)cc4C)n3C)ccc2c1`, the inhibition in [1] was -4.46%; in test [2], 3.03%; in [3] it was 7.1%; in [4], 5.32%; in [5], 3.88%; in test [6] it was 29%. Besides, the inhibition was 85% in [7], -2.49% in [8], 0.28% in test [9] and 3.76% in test [10].

As to `CCc1cccc(CC)c1/C=C/c1cncc(C(=O)NC)c1`, the inhibition in test [1] was -1.28%; in test [2], 2.14%; in test [3], 4.46%; in test [4], 0.51%; in test [5] it was 4.87%; in test [6], 2.78%. For the same compound, the inhibition in [7] turned out to be 3.98%; in test [8], 2.48%; in test [9], 2.98%; in test [10], 1.29%.

Regarding `NC(=O)c1cc(-c2ccc(F)cc2)cc(-c2ccncc2)c1N`, the inhibition in test [1] is -4.61%; in test [2], 2.33%; in test [3], 4.55%; in [4], 7.08%; in [5] it was 7.6%; in [6], 3.05%. For the same compound, the inhibition was 5.71% in [7], 0.21% in test [8], -0.9% in test [9] and 0.77% in [10].

With `CN(C)CCCNc1nccc(-c2c(-c3ccc(F)cc3)nn3cc(C(F)(F)F)ccc23)n1`, the inhibition in [1] was 3.68%; in test [2], -1.5%; in test [3], -0.77%; in [4], -2.3%; in test [5] it was 3.77%; in test [6] it was 2.2%. The inhibition in test [7] is 4.39%; in test [8], -3.09%; in test [9] it was -2.3%; in test [10] it was 2.44%.

With `COc1ccc(C2=C(N3CCc4ccccc43)C(=O)NC2=O)cc1`, the inhibition was -4.91% in test [1]; 3.71% in test [2]; 2.94% in test [3]; -1.14% in test [4]; 5.15% in test [5]; 6% in [6]. The inhibition amounted to 5.72% in [7], 1.91% in [8], 0.84% in test [9] and 7.99% in test [10].

For the compound `COc1cc2ncn(-c3cc(OCc4ccccc4C(F)(F)F)c(C(C)=O)s3)c2cc1OC`, the inhibition in test [1] was -1.92%; in test [2] it was 3.79%; in test [3] it was 4.29%; in [4], 4.87%; in test [5], 2.58%; in [6] it was -3.46%. Also, the inhibition in test [7] turned out to be 3.98%; in test [8] it was 1.17%; in test [9], 1.75%; in [10], 0.53%.

On to `COc1cc(Nc2ncc3c(C)nc(-c4cccc(C(F)(F)F)c4)n3n2)cc(OC)c1OC`, for which the inhibition was -0.36% in test [1]; 3.39% in test [2]; 25.1% in [3]; -0.78% in test [4]; 11.9% in test [5]; 3.48% in test [6]. Besides, the inhibition is 5.36% in [7], 2.11% in test [8], 4.31% in test [9] and 4.48% in [10].

For `Cc1ccc(C(=O)NC(C)C)cc1-c1ccc(C(=O)NCC2CC2)cc1`, the inhibition in test [1] is 4.77%; in [2] it was -1.25%; in test [3], -1.6%; in test [4] it was -4.33%; in [5], -4.09%; in test [6] it was -3.3%. The inhibition is -4.09% in [7], -0.46% in [8], -1.32% in test [9] and -7.18% in test [10].

In the case of `O=C(Nc1n[nH]c2cc(-c3ccccc3)ccc12)C1CC1`, the inhibition in test [1] was -6.73%; in [2], 1.88%; in test [3], 6.79%; in test [4], 4.11%; in [5], 4.88%; in [6] it was 2.71%. For the same compound, the inhibition in test [7] was 6.62%; in [8] it was 1.13%; in test [9] it was 2.12%; in test [10] it was 2.97%.

On to `COC(=O)Nc1nc2ccc(Sc3ccc(NC(=O)Nc4cc(C(F)(F)F)ccc4F)cc3)cc2[nH]1`, for which the inhibition in test [1] was 10.9%; in test [2], 0.49%; in [3], 2.36%; in test [4] it was 3.33%; in test [5] it was -0.17%; in test [6], 1.16%. Also, the inhibition in test [7] was 1.4%; in test [8] it was 2.12%; in test [9] it was 2.1%; in test [10] it was 1.7%.
